According to PubChem BioAssay (NCI):
Compounds without any hit were thinned out: in the full panel of roughly 79,000, 15% have a hit. A number with no mark means an inactive call. Active and inactive are the calls of the source. No stated cut-off is given here; in the data, active means growth inhibition above about 70%; inactive means the rest.

Experiment: NCI Yeast Anticancer Drug Screen. Data for the mlh1 strain (AID 171);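 further: 0% = growth of vehicle-treated control cultures of the same strain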
Details: S. cerevisiae mlh1 strain growth inhibition, active compounds read high
Protocol: Growth inhibition of yeast strains with defined genetic alterations is measured as a screen for potential anti-cancer activity. Selected strains with alterations in DNA damage repair or cell cycle control were exposed to compounds and growth inhibition was measured relative to vehicle treated controls. The strain used in this assay is mlh1

| SMILES | growth inhibition (at 1.2 µM) [%] | growth inhibition (at 3.7 µM) [%] | growth inhibition (at 11.0 µM) [%] | growth inhibition (at 33.0 µM) | growth inhibition (at 100.0 µM) |
| --- | --- | --- | --- | --- | --- |
| Cc1cc(Cl)ccc1NC(=O)/C(Cl)=C(/Cl)C(=O)O | -1 | 2 | 5 | 22% | 100% (active) |
| COC(=O)C1=C(C(=O)OC)CC(n2nnc(C(=O)OC)c2C(=O)OC)=CC1 | -1 | -2 | -2 | -1% | -3% |
| O=[N+]([O-])c1cn[n+]([O-])c2ccccc12 | 10 | 6 | 39 | 95% (active) | 99% (active) |
| CC(C)(Br)C(=O)/C=C/c1ccccc1 | 0 | 4 | 10 | 15% | 27% |
| O=CC1(F)CC1(c1ccccc1)c1ccccc1 (stereo not given) | -2 | -3 | -3 | 2% | 94% (active) |
| COc1cc([C@@H]2c3cc4c(cc3[C@@H](NC(=O)NO)[C@H]3COC(=O)[C@H]23)OCO4)cc(OC)c1O | 0 | -2 | 1 | 2% | 7% |
| O=C1c2ccccc2N2OC3(N4CCCC4)CCCCC3C12c1ccccc1 (stereo not given) | -46 | -44 | -41 | -10% | 98% (active) |
| O=S(=O)(c1ccccc1)N1CN2CN(C1)CN(S(=O)(=O)c1ccccc1)C2 | -16 | -18 | -23 | -18% | -21% |
